# Bioassay records deposited in PubChem BioAssay by several laboratories.
# BCLXL inh: inhibitors of human Bcl-xL, primary screen, biochemical, fluorescence polarization, HTS | Bcl-2-like protein 1 (Homo sapiens), Q07817 | GST-Bcl-xL / FITC-Bim BH3 peptide fluorescence polarization | inhibition, % at 10.9 µM | 0.7% of 320,000 active | AID 2129, 2009;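 active means inhibition above the mean of all tested compounds plus 3 SD, cutoff set per campaign, cut at about 30% in these data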;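 further: 0% = DMSO wells and 100% = unlabeled Bim-BH3 peptide competitor; inhibitors lower millipolarization by displacing the labeled peptide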
# Target sequence (Q07817 whole entry, looked up): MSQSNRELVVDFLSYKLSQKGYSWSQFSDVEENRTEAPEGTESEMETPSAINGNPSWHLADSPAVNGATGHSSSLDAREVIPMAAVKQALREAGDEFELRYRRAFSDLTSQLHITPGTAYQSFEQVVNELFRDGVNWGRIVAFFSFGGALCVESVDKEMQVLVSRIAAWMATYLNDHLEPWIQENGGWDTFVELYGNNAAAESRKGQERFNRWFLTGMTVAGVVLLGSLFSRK
# GLD-1 RNA inh: GLD-1/TGE RNA complex disruptors, primary screen, biochemical, fluorescence polarization; AID 2280, 2010; Female germline-specific tumor suppressor gld-1 (Caenorhabditis elegans), Q17339; 0.44% of 320,000 active; purified GLD-1 + fluorescein TGE RNA; inhibition, % at 5.96 µM;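 active means percent inhibition above a per-plate cutoff, the plate mean of test compounds plus 3 SD, cut at about 30% in these data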;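 further: 0% = DMSO wells with GLD-1 and probe and 100% = wells lacking GLD-1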
# Mcl1 Bid PPI: Mcl-1/Bid binding inhibitors, primary screen, biochemical, TR-FRET, 1536-well; Induced myeloid leukemia cell differentiation protein Mcl-1 (Homo sapiens), Q07820; TR-FRET Mcl-1/Bid-Dy647 peptide binding; inhibition, % at 21.7 µM; 0.97% of 220,000 active;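 active means compounds that cut the binding signal by more than half at the single screening dose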;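 further: His-tagged Mcl-1 with europium anti-His antibody binding Bid BH3 peptide; 0% = Mcl-1 plus peptide wells and 100% = peptide-only wells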
# Target sequence (Q07820 whole entry, looked up): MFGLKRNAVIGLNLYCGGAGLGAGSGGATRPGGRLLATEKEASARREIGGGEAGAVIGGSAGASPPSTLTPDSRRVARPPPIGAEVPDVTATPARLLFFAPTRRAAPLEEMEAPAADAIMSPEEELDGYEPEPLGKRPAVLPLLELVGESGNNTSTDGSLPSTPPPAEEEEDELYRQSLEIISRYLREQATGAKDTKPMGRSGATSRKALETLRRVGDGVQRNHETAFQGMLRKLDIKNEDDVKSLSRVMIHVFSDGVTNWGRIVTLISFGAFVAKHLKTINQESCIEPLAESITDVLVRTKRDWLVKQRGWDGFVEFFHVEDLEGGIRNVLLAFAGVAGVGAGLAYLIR
# Mcl1 Noxa PPI: Mcl-1/Noxa binding inhibitors, primary screen, biochemical, TR-FRET, 1536-well | inhibition, % at 21.7 µM | 1.5% of 220,000 active | AID 1022, 2008 | TR-FRET Mcl-1/Noxa peptide binding, 2 h;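 active means compounds that cut the protein-peptide binding signal by more than 50% relative to plate controls in a single-dose test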;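 further: His-tagged Mcl-1 with rhodamine Noxa BH3 peptide and terbium anti-His antibody; 0% = Mcl-1 plus Noxa peptide wells and 100% = peptide-only wells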
# MCL1 BIM primary: inhibitors of MCL1 binding to BIM-BH3, primary screen, biochemical, fluorescence polarization | inhibition, % at 10.9 µM | Induced myeloid leukemia cell differentiation protein Mcl-1 (Homo sapiens), Q07820 | AID 2057, 2009 | GST-MCL1 / FITC-Bim-BH3 fluorescence polarization | 0.68% of 320,000 active;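 active means inhibition above the mean inhibition of all tested compounds plus 3 SD, set per campaign, cut at about 40% in these data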;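 further: 0% = DMSO wells and 100% = unlabeled Bim-BH3 peptide control; higher means more loss of mP so more displacement of Bim peptide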
# Bim-Mcl-1: inhibitors of Bim peptide binding to Mcl-1, primary screen, biochemical, bead-based flow cytometry, multiplex. Induced myeloid leukemia cell differentiation protein Mcl-1 (Homo sapiens), Q07820. Bim peptide-Mcl-1 binding. inhibition, % at 10 µM. 0.1% of 190,000 active. AID 1009, 2008; in the data active means inhibition above about 40%;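 further: 0% = no compound tracer wells and 100% = peptide blocker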
# Active calls of the source: *; . = no result given. Most compounds without a hit are left out; they make up all but 2.3% or so of the library.
SMILES,BCLXL inh,GLD-1 RNA inh,Mcl1 Bid PPI,Mcl1 Noxa PPI,MCL1 BIM primary,Bim-Mcl-1
COc1cc(/C=N/NC(=O)CCOc2ccccc2C)cc(Br)c1O,1,-7,-30,67*,12,-1
O=C(N/N=C/c1cccnc1)c1ccc(CN2c3cccc4cccc(c34)S2(=O)=O)cc1,-3,-16,-13,66*,3,0
O=c1[nH]c(CN2CCN(c3ccc(O)cc3)CC2)nc2scc(-c3ccc(Cl)cc3)c12,13,3,-55,66*,9,11
CCN(CC(=O)NCc1ccco1)S(=O)(=O)c1ccc(OC)cc1,5,-2,.,.,-2,.
O=C(c1ccc(F)cc1)[C@@H]1[C@@H](C(=O)c2ccccc2)[C@@]2(C(=O)Nc3ccccc32)[C@H]2c3ccccc3C=CN12,27,34*,-11,18,3,-5
Cc1ccc(/C=c2/sc3n(c2=O)CCCN=3)o1,9,6,-22,26,-3,15
Cc1nn(-c2ccccc2)c(C)c1-c1nnc(-c2c(C)nn(-c3ccccc3)c2C)o1,-7,6,-1,9,-1,.
COc1ccc(NC(=O)c2c(F)cccc2F)cc1S(=O)(=O)Nc1ccc(Br)cc1,-7,-1,-13,6,-6,42*
COC(=O)C(Cc1csc2ccc(Cl)cc12)NC(=O)c1ccc(Cl)cc1 (centres undefined),3,2,82*,45,9,.
Cc1nc(NC(=O)c2ccccc2)sc1-c1csc(Nc2ccc(Cl)cc2)n1,0,0,-11,-16,-1,-2
COc1ccc(C(=O)c2sc3nc(-c4ccc(OC)cc4)ccc3c2N)cc1,-4,-18,23,77*,-21,0
Cc1cccc(OCC(=O)Nc2ccc(N3CCCC3)cc2)c1C,4,-2,-24,62*,14,20
O=c1c2c(nc3cc(-c4cccc(F)c4)[nH]n13)CCC2,-3,-4,-25,15,-4,-1
CCC(=O)Nc1ccc(NC(=S)NC(=O)/C=C/c2ccco2)cc1,3,4,.,.,20,.
COCC(=O)NCCc1ccc(S(N)(=O)=O)cc1,-1,-2,4,-1,-7,0
CN(C)CCCN(C(=O)c1ccc(S(=O)(=O)N2CCCCCC2)cc1)c1nc2c(F)cc(F)cc2s1,-3,4,.,.,-5,.
Cc1ccc(C(=O)OC(C)C(=O)c2cc(C)c(C)cc2C)o1 (centres undefined),1,1,.,.,-3,.
CCc1nnc(NC(=O)CSc2ccc(-c3nc4ccc(C)cc4[nH]3)cn2)s1,2,2,31,58*,-5,-3
O=C1NCCCC2c3cc(O)c4ccccc4c3OC12N1CCCCC1 (centres undefined),52*,27,0,78*,57*,5
Cc1ccc(N2C(=O)N(CC(=O)Nc3ccc(F)c(F)c3)C(=O)C2C)cc1 (centres undefined),-4,9,.,.,-4,.
Cc1cc(C)n2nc(C(=O)OCC(=O)N(C)C3CCCCC3)nc2n1,3,7,.,.,1,.
CC(=O)Cc1nsc(NC(=O)c2ccc(-c3cc(C(F)(F)F)ccc3Cl)o2)n1,-1,-1,68*,6,5,-3
O=C(NCC(c1cccnc1)N1CCN(c2ccc(F)cc2)CC1)c1ccco1 (centres undefined),151*,5,-11,11,0,0
CC(C)CN(C(=O)c1cc(=O)[nH]c2ccccc12)c1c(N)n(Cc2ccccc2)c(=O)[nH]c1=O,-3,7,.,.,-8,.
COc1ccc(CCN2CC(C(=O)NCCN3CCCC3=O)CCC2=O)cc1 (centres undefined),1,-3,.,.,9,.
SMILES,BCLXL inh,GLD-1 RNA inh,Mcl1 Bid PPI,Mcl1 Noxa PPI,MCL1 BIM primary,Bim-Mcl-1
O=C(Nc1ccc(N2CCCC2)cc1)C(Cl)c1ccccc1 (centres undefined),20,0,-69,56*,11,0
CN1C(=O)/C(=C2\SC(=S)N(CCCCCC(=O)O)C2=O)c2ccccc21,8,9,96*,113*,4,.
Oc1ccccc1CNc1ccc(OC(F)(F)F)cc1,-2,3,-78,57*,-5,0
Fc1ccc(NC(=S)N/N=C/c2cccc(Br)c2)c(F)c1,3,2,97*,-1,3,-2
C#CCOCCOCCOCCNc1nc(N2CCN(C(=O)[C@H](C)n3cc(CCCN=C(N)N)nn3)CC2)nc(N2CCN(C(=O)[C@H](CCCCN)n3cc(CCCC)nn3)CC2)n1,.,.,72*,40,.,-1
COC(=O)Cc1ccc(NC(C)=O)cc1,-1,-1,.,.,-9,.
Cc1ccc(Cc2nnc(SCC(=O)Nc3ccccc3)n(N)c2=O)cc1,2,4,.,.,5,.
COc1ccc(-c2nn(CCC(=O)O)cc2/C=C2\SC(N)=NC2=O)cc1OC,6,-11,27,90*,10,-17
C=CCOC(=O)c1cc(-c2ccc(/C=C3\C(=O)NC(=O)C(C#N)=C3C)o2)ccc1Cl,.,.,99*,105*,.,-6
CCN(C(=O)COC(=O)c1cc(-c2ccc(C)o2)nc2ccccc12)C1CCS(=O)(=O)C1 (centres undefined),23,5,21,68*,33,-1
COc1cc(OC)nc(Oc2ccccc2C(=O)Oc2cccc(C)c2)n1,0,6,53*,-7,-4,-7
CCCCn1c(N)c(N(CC(C)C)C(=O)c2cc(S(=O)(=O)N3CCOCC3)ccc2Cl)c(=O)[nH]c1=O,-1,1,.,.,-4,.
Cc1ccc(S(=O)(=O)n2c3ccc(F)cc3c3nc(C)sc32)cc1,5,6,-24,-1,15,-29
O=[N+]([O-])c1ccc(Cl)c(/C=N/n2c(-c3cccnc3)n[nH]c2=S)c1,-10,6,-36,58*,-22,5
COc1ccc(N/C=C2\CCOC2=O)cc1,4,7,-101,29,3,0
Cc1ccc(OC(C)C(=O)N(C)c2ccccc2)c([N+](=O)[O-])n1 (centres undefined),1,0,.,.,2,.
CCC1(c2ccccc2)NC(=O)N(CC(=O)NCc2ccccc2OC)C1=O (centres undefined),-2,7,.,.,-6,.
COc1ccc(S(=O)(=O)NCC2CCCO2)cc1NC(=O)c1ccc(Cl)cc1 (centres undefined),2,0,.,.,1,.
COc1ccc(C(CC(=O)N2CCN(c3ccccc3)CC2)c2c(OC)cc(OC)c3c(-c4ccccc4)cc(=O)oc23)cc1 (centres undefined),.,.,-49,3,.,.
O=C(O)c1cc(C(=O)O)cc(-c2ccc(/C=c3/sc4nc5ccccc5n4c3=O)o2)c1,.,.,-32,54*,.,1
COc1ccc(CN2CCN(S(=O)(=O)c3ccccc3)CC2)cc1Br,6,-6,64*,48,7,-1
Cc1ccc2[nH]c3c(NCc4ccco4)ncnc3c2c1,4,9,-11,55*,3,4
COc1ccc(-c2c(=O)n(OCc3ccccn3)c3ccccc3[n+]2[O-])cc1OC,5,-1,-20,54*,-2,-4
